# Assay results published in PubChem BioAssay (NCI).
# About 83,000 compounds went through this panel and 20% of them were active in at least one assay; those are over-represented in the sample as a whole.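 For each line, cells grew in 96-well plates with the test compound present at a single concentration for 48 hours.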 Calls of active or inactive are those of the source. The calls were made as follows: active = growth percent below 10; inactive = the rest.
# Experiments:
# Test in all cases: NCI-60 one-dose screen, 48 h (100 = growth as untreated, 0 = no growth, -100 = all killed)
# HCT-15 colon = settings: 10 µM unless noted
# HT29 colon = settings: 10 µM unless noted
# SNB-19 CNS = settings: 10 µM unless noted
# U251 CNS = settings: 10 µM unless noted
# PC-3 prostate = settings: 10 µM unless noted
# SK-MEL-5 melanoma = settings: 10 µM unless noted
# UACC-62 melanoma = settings: 10 µM unless noted
# LOX IMVI melanoma = settings: 10 µM
# SK-MEL-28 melanoma = settings: 10 µM unless noted
# SK-MEL-2 melanoma = settings: 10 µM unless noted
# EKVX NSCLC = settings: 10 µM unless noted
# SN12C renal = settings: 10 µM unless noted
# UO-31 renal = settings: 10 µM unless noted
# TK-10 renal = settings: 10 µM unless noted
# CAKI-1 renal = settings: 10 µM unless noted
# A498 renal = settings: 10 µM unless noted
# MOLT-4 leukemia = settings: 10 µM unless noted
# SNB-75 CNS = settings: 10 µM unless noted
# ACHN renal = settings: 10 µM unless noted
# CCRF-CEM leukemia = settings: 10 µM unless noted
Compound,growth (HCT-15 colon),growth (HT29 colon),growth (SNB-19 CNS),growth (U251 CNS),growth (PC-3 prostate),growth (SK-MEL-5 melanoma),growth (UACC-62 melanoma),growth (LOX IMVI melanoma),growth (SK-MEL-28 melanoma),growth (SK-MEL-2 melanoma),growth (EKVX NSCLC),growth (SN12C renal),growth (UO-31 renal),growth (TK-10 renal),growth (CAKI-1 renal),growth (A498 renal),growth (MOLT-4 leukemia),growth (SNB-75 CNS),growth (ACHN renal),growth (CCRF-CEM leukemia)
O=[N+]([O-])c1ccc(C(Br)c2ccc([N+](=O)[O-])cc2)cc1,57.8% (inactive),72.7% (inactive),106% (inactive),88.6% (inactive),61.8% (inactive),68.1% (inactive),79.5% (inactive),-40.1% (active),105% (inactive),97.6% (inactive),109% (inactive),54.9% (inactive),47.4% (inactive),97.5% (inactive),92.2% (inactive),101% (inactive),12.5% (inactive),–,–,–
Clc1ccc(Cc2nc3ccccc3s2)cc1,88% (inactive),–,121% (inactive),79.4% (inactive),63% (inactive),96.9% (inactive),87.7% (inactive),74.3% (inactive),112% (inactive),110% (inactive),86.5% (inactive),86.1% (inactive),61.2% (inactive),119% (inactive),96.3% (inactive),117% (inactive),92.6% (inactive),83.9% (inactive),98.5% (inactive),93.1% (inactive)
O=C1Nc2ccc(Br)cc2C1=O,100% (inactive),–,101% (inactive),98.5% (inactive),92.8% (inactive),101% (inactive),90.4% (inactive),87.4% (inactive),108% (inactive),117% (inactive),101% (inactive),97% (inactive),78.9% (inactive),131% (inactive),100% (inactive),107% (inactive),95.9% (inactive),92.7% (inactive),101% (inactive),93.5% (inactive)
CCN(CC)CCNc1ccc([N+](=O)[O-])c2sc3ccccc3c(=O)c12,23% (inactive),–,34.8% (inactive),22.8% (inactive),27.3% (inactive),21.1% (inactive),35.7% (inactive),19.4% (inactive),35.4% (inactive),21.6% (inactive),23.1% (inactive),28.5% (inactive),-10% (active),63.7% (inactive),-0.017% (active),43.7% (inactive),12.1% (inactive),34.8% (inactive),6.41% (active),38% (inactive)
O=C(c1ccccc1)C(O)C(Br)(CBr)c1ccccc1 (stereo not drawn),86.5% (inactive),–,90.5% (inactive),81.7% (inactive),70.2% (inactive),85.6% (inactive),65.3% (inactive),46.6% (inactive),101% (inactive),–,108% (inactive),91.6% (inactive),96.3% (inactive),87.6% (inactive),102% (inactive),–,75.1% (inactive),99.5% (inactive),93.2% (inactive),50% (inactive)
O=C(O)c1ccc2c(c1)C(=O)c1ccccc1C2=O,106% (inactive),–,104% (inactive),98.9% (inactive),96.5% (inactive),97.5% (inactive),94.9% (inactive),96.1% (inactive),111% (inactive),105% (inactive),102% (inactive),–,87% (inactive),105% (inactive),96.4% (inactive),71.8% (inactive),94.4% (inactive),91.6% (inactive),103% (inactive),108% (inactive)
C(=N\Nc1ccc2ccccc2n1)/c1ccccn1,28.5% (inactive),32.1% (inactive),21.3% (inactive),10.1% (inactive),45.1% (inactive),-10.8% (active),-14.4% (active),15.1% (inactive),32.9% (inactive),39.5% (inactive),20.7% (inactive),17.7% (inactive),-29.8% (active),48% (inactive),2.92% (active),26.7% (inactive),6.6% (active),–,7.28% (active),16.9% (inactive)
CC1(C)N=c2cc3c(cc2N1c1ccc(Cl)cc1)=Nc1ccccc1N3c1ccc(Cl)cc1,33.2% (inactive),–,66.5% (inactive),39.3% (inactive),7.55% (active),37.8% (inactive),69.1% (inactive),40.5% (inactive),86.6% (inactive),-1.35% (active),52.9% (inactive),75.7% (inactive),-37.1% (active),65.2% (inactive),44.2% (inactive),26.7% (inactive),-32.2% (active),1.77% (active),40.2% (inactive),-25.3% (active)
CCCCCCCCc1cc(Cl)c(O)c(Cl)c1,115% (inactive),–,93.2% (inactive),101% (inactive),89.9% (inactive),108% (inactive),99.5% (inactive),95.6% (inactive),112% (inactive),–,98.9% (inactive),103% (inactive),97.2% (inactive),113% (inactive),89.6% (inactive),108% (inactive),98.2% (inactive),98.4% (inactive),103% (inactive),111% (inactive)
OC(CSc1ccccc1)CN1CCN(c2ccc(Cl)cc2)CC1 (stereo not drawn),96.1% (inactive),–,94.7% (inactive),95.2% (inactive),94.3% (inactive),89.2% (inactive),82.2% (inactive),93% (inactive),110% (inactive),98.5% (inactive),95.2% (inactive),94.4% (inactive),84.8% (inactive),101% (inactive),88.1% (inactive),82.1% (inactive),83% (inactive),91.3% (inactive),97.9% (inactive),86% (inactive)
CCC(=O)c1cc([N+](=O)[O-])c(Br)s1,61% (inactive),–,99.8% (inactive),93.4% (inactive),101% (inactive),98.9% (inactive),105% (inactive),-41.2% (active),110% (inactive),106% (inactive),104% (inactive),103% (inactive),74.7% (inactive),96.6% (inactive),95.8% (inactive),87% (inactive),33.9% (inactive),95.7% (inactive),–,1.7% (active)
CC(C)(C)c1ccc(O)c(-c2ccccc2)c1,102% (inactive),107% (inactive),121% (inactive),96.3% (inactive),95.2% (inactive),116% (inactive),103% (inactive),103% (inactive),119% (inactive),–,103% (inactive),109% (inactive),110% (inactive),99.5% (inactive),86.7% (inactive),121% (inactive),-54.2% (active),–,–,97.1% (inactive)
O=C(Cc1nc2cc(Cl)c(Cl)cc2nc1CC(=O)c1cccnc1)c1cccnc1,57.2% (inactive),71.6% (inactive),–,89.3% (inactive),–,81.7% (inactive),71.4% (inactive),65.4% (inactive),87.1% (inactive),113% (inactive),54% (inactive),75% (inactive),–,141% (inactive),72.5% (inactive),133% (inactive),38.8% (inactive),88.4% (inactive),60.9% (inactive),–
NNc1cccc([N+](=O)[O-])c1,101% (inactive),99.6% (inactive),107% (inactive),89% (inactive),86.4% (inactive),109% (inactive),–,76.6% (inactive),115% (inactive),98% (inactive),–,102% (inactive),83.1% (inactive),98% (inactive),56% (inactive),83% (inactive),25.3% (inactive),–,88.7% (inactive),38.1% (inactive)
N#CCc1cccc2ccccc12,100% (inactive),96% (inactive),110% (inactive),108% (inactive),–,104% (inactive),111% (inactive),108% (inactive),94.7% (inactive),95.1% (inactive),–,110% (inactive),92% (inactive),98.3% (inactive),103% (inactive),109% (inactive),92% (inactive),–,–,91.9% (inactive)
Nc1ccc(Oc2ccccc2)c(Cl)c1,92.6% (inactive),104% (inactive),102% (inactive),84.1% (inactive),100% (inactive),95.6% (inactive),107% (inactive),103% (inactive),106% (inactive),105% (inactive),–,107% (inactive),72.1% (inactive),96.1% (inactive),100% (inactive),57.5% (inactive),97.9% (inactive),–,101% (inactive),102% (inactive)
Nc1ccc(C(=O)/C=C/c2ccccc2)cc1,87% (inactive),–,91.3% (inactive),91.8% (inactive),74.1% (inactive),102% (inactive),97% (inactive),84.9% (inactive),113% (inactive),91.6% (inactive),–,–,62.1% (inactive),85.2% (inactive),98.5% (inactive),101% (inactive),75.4% (inactive),104% (inactive),105% (inactive),58.7% (inactive)
